PKA-R2B act = activators of human PKA-R2B complex | P22694+P31323 | PKA-R2B holoenzyme dissociation, Cy5-IP20 fluorescence polarization; R2B truncated from residue 108, S112A mutant; 0% DMSO only, 100% 113 µM cGMP | activation, % at 11.4 µM | 0.079% of 340,000 active;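 active means activation above a cutoff set at the mean over all compounds plus 3 SD, cut at about 18% in these data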;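 further: higher means more holoenzyme dissociation and a rise in polarization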
Target sequence (P31323 whole entry, looked up, other chains not shown, the tested form may be a part): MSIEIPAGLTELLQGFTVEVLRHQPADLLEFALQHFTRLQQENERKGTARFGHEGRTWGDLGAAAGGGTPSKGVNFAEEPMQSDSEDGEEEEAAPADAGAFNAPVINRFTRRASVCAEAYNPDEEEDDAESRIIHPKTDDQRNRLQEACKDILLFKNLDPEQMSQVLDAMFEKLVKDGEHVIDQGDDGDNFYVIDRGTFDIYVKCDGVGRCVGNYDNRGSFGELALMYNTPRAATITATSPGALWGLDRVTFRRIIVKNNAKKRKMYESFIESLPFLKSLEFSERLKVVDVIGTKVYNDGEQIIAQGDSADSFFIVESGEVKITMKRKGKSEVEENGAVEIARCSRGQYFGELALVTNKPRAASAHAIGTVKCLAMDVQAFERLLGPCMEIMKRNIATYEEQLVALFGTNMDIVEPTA
bovine MsrA act = bovine methionine sulfoxide reductase A activation. AID 602163. 0.3% of 360,000 active. purified bovine MsrA, absorbance read-out. activation, % at 10.6 µM; in the data active means activation above about 7.5%;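 further: 0% = vehicle and 100% = reference activator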
Mot1-301 SUMO = blocks SUMOylation pathway, rescuing yeast Mot1-301 growth | S. cerevisiae Mot1-301 growth rescue, ATP luminescence, 38.5C; percent above DMSO median, 100 means doubled | growth rescue, % at 18.8 µM | 1% of 320,000 active | AID 2716;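 active means every valid replicate shows activation above 250% relative to neutral control wells; inactive means the rest, any valid replicate at or below 250%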;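 further: OY570 slx delta 5 strain wells were the positive control but not used for scaling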
MsrA inh = inhibitors of bovine MsrA; purified bovine MsrA, absorbance read-out; inhibition, % at 15.5 µM; 0.75% of 360,000 active; in the data active means inhibition above about 4.5%;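 further: 0% = vehicle wells with enzyme and 100% = reference inhibitor wells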
PKA-R1A act = activates the PKA-R1A holoenzyme complex. PKA-R1A dissociation, Cy5-IP20 fluorescence polarization; scaled: DMSO 0%, 113 µM cGMP 100%. 0.083% of 340,000 active. activation, % at 11.4 µM;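 active means percent activation above the mean of all tested compounds plus 3 SD, cut at about 19% in these data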;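 further: higher means more PKAc released from R1A so a rise in polarization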
Yeast Mot1 SUMO = SUMO pathway inhibitors in yeast Mot1-301 growth; shares compounds with Mot1-301 SUMO; S. cerevisiae Mot1-301 galactose growth, ATP luminescence, 24 h; -100 = growth of slx-deleted rescue strain; growth activity, percent, % at 42 µM; 2,300 tested, under 10 active;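 active means Signal drops as the depositor expects, and the fitted half-maximal dose is no more than ten times the top valid tested dose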;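 further: more negative values mean stronger growth rescue toward the control strain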
Numbers without * were called inactive; x = not tested or not shown; + = active, no number. Hits are enriched below; roughly 2% of the tested compounds scored in any of these assays.

SMILES	PKA-R2B act	bovine MsrA act	Mot1-301 SUMO	MsrA inh	PKA-R1A act	others
COc1ccc(N=Nc2c(O)[nH]c(=S)[nH]c2=O)cc1	9	-4	-22	0	-5
O=C1C2CC=CCC2C(=O)N1SC(Cl)(Cl)Cl (centres undefined)	x	x	x	0	x
Cc1ccc(C2SCC(=O)Nc3c2c(=O)[nH]n3C2CCOC(C)(C)C2)cc1 (centres undefined)	4	1	3	-1	0
CN1CCN(c2cc(N3CCCC3)c([N+](=O)[O-])cc2F)CC1	-9	-3	332*	1	-17
CCc1ccc(C(=O)C23CN4CN(CN(C4)C2)C3)cc1	-4	-3	351*	1	-2
Clc1ccc2c(c1)C(c1ccccc1Cl)=NCc1nnc(N3CCN(CCOc4ccccc4)CC3)n1-2	-9	-2	346*	1	-9
O=c1[nH]c(=S)n(-c2ccc(Br)cc2)c(O)c1C=Nc1ccc(N2CCOCC2)cc1	-16	-2	-17	0	-9
N#Cc1ccc(NC(=S)N2Cc3cc(Br)ccc3-n3nncc3C2)cc1	x	x	x	0	x
CCOC(=O)C1(c2ccccc2)CCN(CCC(=O)Nc2ccccc2OC)CC1	-8	-2	378*	0	6	Yeast Mot1 SUMO=1
O=c1[nH]c(=O)n(CCC2=CCCCC2)c(O)c1/C=N/Nc1ccccc1	-1	-7	291*	0	6
CCC(C)n1c(O)c(/C=N/Nc2ccccc2)c(=O)[nH]c1=S (centres undefined)	-15	-3	355*	0	-3
Cc1cc(N2CCNC[C@H]2C)ccc1N1CCN[C@@H](C)C1	x	x	x	0	x
Cc1cccc(N=Cc2c(O)n(-c3ccccc3C)c(=O)[nH]c2=O)c1	-3	-4	280*	4	2
O=c1[nH]c(=S)n(-c2ccccc2F)c(O)c1C=Nc1ccc(N2CCOCC2)cc1	-2	-4	+	2	-1
COc1cc(CCN)c(OC)cc1C	x	x	x	-1	x
O=C(NCCN1CCC2(CC1)C(=O)NCN2c1ccccc1)c1cccnc1Cl	x	x	x	-1	x
C[C@@H]1CNCCN1c1ccc(N2CC[C@H](O)C2)c(C#N)c1	x	x	x	0	x
C=CCN1C[C@H](C)N(C(c2ccc(C(=O)N(CC)CC)cc2)c2cccc(OC)c2)CC1C (some centres undefined)	x	x	x	0	x
COc1ccccc1-n1c(/C=C/c2ccc(O)cc2)nc2ccccc2c1=O	-8	-2	-1	4.6*	-3
O=C(O)c1ccc(N=Cc2c(O)[nH]c(=O)[nH]c2=O)cc1	2	-3	-14	4.6*	3
CCN(CC)c1ccc(/C=C2/C(=O)NC(=O)N(CC3CCCO3)C2=O)cc1 (centres undefined)	11	-7	81	5.2*	1
O=C(c1ccc(Cl)cc1)C1CCCN(Cc2ccc3ncccc3c2)C1 (centres undefined)	-9	-1	258*	1	-10
CC(=O)NCC1=C(c2ccc(S(C)(=O)=O)cc2)C[C@@H]2CC[C@H]1N2CCOc1ccccc1	x	x	x	0	x
O=C1NC(=O)N(CC2CCCO2)C(=O)/C1=C/c1cccs1 (centres undefined)	4	-3	-7	1	-6
CC(=O)O/C(=C1\CC2C3CC=C4CC(OC(C)=O)CCC4(C)C3CCC2(C)C1=O)C(F)(F)F (centres undefined)	-8	-1	x	0	-6
SMILES	PKA-R2B act	bovine MsrA act	Mot1-301 SUMO	MsrA inh	PKA-R1A act	others
O=c1[nH]c(=S)n(Cc2ccc(F)cc2)c(O)c1C=NCCCn1ccnc1	1	-5	196	4.5*	1
COc1ccc(C2SCC(=O)Nc3c2c(=O)[nH]n3C2CCCCC2)cc1 (centres undefined)	2	-3	824*	2	-7	Yeast Mot1 SUMO=0
COC(=O)C[C@]1(C(=O)OC)CN(C#N)N(c2ccc(Cl)cc2)C12c1ccccc1-c1ccccc12	-12	-11	412*	1	-4
c1ccc(Cc2cnc(N3CCNCC3)nc2)cc1	x	x	x	1	x
COc1ccc(CC2(CCc3ccncc3)C(=O)NC(=O)NC2=O)c(OC)c1	-8	-2	281*	1	-8
COc1cccc(C(=O)NCCN2CCC3(CC2)C(=O)NCN3c2ccccc2)c1	x	x	x	1	x
Cc1ccccc1-n1c(O)c(C=Nc2ccc(N(C)C)cc2)c(=O)[nH]c1=O	-26	-6	156	2	-37
Cc1cccc(CNCCc2c[nH]c3ccccc23)c1	-9	7	286*	-2	7
C=CC1C[N+]2(C)CCC1CC2C(O)c1ccnc2ccccc12 (centres undefined)	x	x	x	-1	x
COc1ccc(C(=O)OC2C[C@H]3CC[C@H](C2)N3C)cc1OC (some centres undefined)	-3	-1	327*	-1	2
C[C@H]1C[C@@H](C)C(=O)[C@@H]([C@H](O)CC2CC(=O)NC(=O)C2)C1	-6	-7	430*	1	-5
C[C@H]1CN([C@@H](C)CO)C(=O)CCCn2cc(nn2)CO[C@@H]1CN(C)C(=O)Oc1cccc2ccccc12	x	x	x	0	x
CN1CCc2cc3c(c4c2C1Cc1ccccc1-4)OCO3 (centres undefined)	-2	48*	102	1	-3
CC(=O)O[C@H]1CC[C@@]2(C)C(=CC[C@@H]3[C@@H]2CC[C@]2(C)C(=O)CC[C@@H]32)C1	0	1	483*	x	-1
COC(=O)C1=C(c2ccc(OC(F)(F)F)cc2)C[C@@H]2CC[C@H]1N2C(=O)N1CCc2cc(OC)c(OC)cc2C1	x	x	x	-1	x
O=S(=O)(c1ccc2ccccc2c1)N1Cc2cc(Br)ccc2-n2nncc2C1	x	x	x	1	x
CC[C@@H]1C[C@H]2CC[C@H](O2)[C@H](C)C(=O)O[C@@H](C)C[C@@H]2CC[C@@H](O2)[C@@H](C)C(=O)O[C@H](C)C[C@H]2CC[C@H](O2)[C@H](C)C(=O)O[C@@H](C)C[C@@H]2CC[C@@H](O2)[C@@H](C)C(=O)O1	x	x	x	0	x
COC(=O)C1C(c2ccc(I)cc2)CC2CCC1N2C (centres undefined)	x	x	x	-1	x
O=c1[nH]c(=S)n(C2CC2)c(O)c1/C=N/Nc1ccccc1	-8	-4	282*	2	-4
CC(C)C(=O)Nc1ccc(N2CCN(C)CC2)c(F)c1	-14	-11	423*	-1	-10
NC(Cc1ccc(O)cc1)C(=O)NN=Cc1ccc(N(CCCl)CCCl)cc1 (centres undefined)	-7	-6	x	7.7*	-7
CCC(C)n1c(O)c(C=NCCc2ccccc2)c(=O)[nH]c1=S (centres undefined)	0	-8	2	4	-7
Nc1ccc2ccc3cccc[n+]3c2c1	4	-5	-26	2	-8

Screens from PubChem BioAssay.
